Measured values from the supplement of paper PMC9177965.

These compounds were tested on HT29 RNF43 G659fs (RNF43 659mut, CRISPR-edited) (assay: cell viability activity relative to DMSO (negative = inhibition); higher = more viable cells (less growth inhibition)). Details: 5 µM; 96 h.
Protocol: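 Broad Repurposing Library primary screen at a single dose of 5 uM. HT29 sg-Ctrl and HT29 RNF43 G659fs CRISPR-edited isogenic cells were seeded at 2500 cells/well in 384-well plates in duplicate and treated for 96 h. Viability was read by CellTiter-Glo and reported as % activity relative to DMSO, with MG132 as the positive control (negative = growth inhibition).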

Row | SMILES | cell viability activity
1 | CC(C)C[C@@H](C=O)NC(=O)[C@H](CC(C)C)NC(=O)[C@H](CC(C)C)NC(=O)OCc1ccccc1 | -96.9%
2 | CCN(CC)C(=S)SSC(=S)N(CC)CC | -79.2%
3 | CCCCCCCCCc1ccc(OCCOCCOCCOCCOCCOCCOCCOCCOCCO)cc1 | -55.9%
4 | Cc1c(C(=O)N2CCOc3ccc(-c4ccc(N)nc4)cc3C2)ccc(S(C)(=O)=O)c1F | -41.2%
5 | NC(=O)Nc1cc(-c2cccc(F)c2)sc1C(=O)N[C@H]1CCCNC1 | -79.6%
6 | COc1cc(F)c(F)c(Nc2ccc(I)cc2F)c1NS(=O)(=O)C1(C[C@H](O)CO)CC1 | -74.1%
7 | CC[C@@H]1C(=O)N(C)c2cnc(Nc3ccc(C(=O)NC4CCN(C)CC4)cc3OC)nc2N1C1CCCC1 | -83.2%
8 | CCCCc1oc2ccccc2c1C(=O)c1cc(I)c(OCCN(CC)CC)c(I)c1 | -99.4%
9 | COc1cc(N2CCC(N3CCN(C)CC3)CC2)ccc1Nc1ncc(Cl)c(Nc2ccccc2S(=O)(=O)C(C)C)n1 | -53.9%
10 | CC(CN1c2ccccc2Sc2ccccc21)N(C)C (configuration not stated) | -40.7%
11 | COc1cc(N2CCC(N3CCN(C)CC3)CC2)ccc1Nc1ncc(Cl)c(Nc2ccccc2P(C)(C)=O)n1 | -82.9%
12 | CN1CCC(CNc2ccc3ncc(-c4cccc(OC(F)(F)F)c4)n3n2)CC1 | -53%
13 | Nc1ccc(-c2cccc3c(=O)cc(N4CCOCC4)oc23)cc1 | -64.9%
14 | CO[C@H]1C(=O)[C@]2(C)[C@@H](OC)C[C@H]3OC[C@@]3(OC(C)=O)[C@H]2[C@H](OC(=O)c2ccccc2)[C@]2(O)C[C@H](OC(=O)[C@H](O)[C@@H](NC(=O)OC(C)(C)C)c3ccccc3)C(C)=C1C2(C)C | -45%
15 | OC1(c2ccc(Cl)c(C(F)(F)F)c2)CCN(CCCC(c2ccc(F)cc2)c2ccc(F)cc2)CC1 | -83%
16 | CC[C@@H](C(=O)[C@@H](C)[C@@H](O)[C@H](C)CCc1ccc(C)c(O)c1C(=O)O)[C@H]1O[C@](CC)([C@H]2CC[C@](O)(CC)[C@H](C)O2)C[C@@H]1C | -65.8%
17 | COc1cccc2cc(-c3nc([C@H]4CC[C@H](C(=O)O)CC4)n4ncnc(N)c34)[nH]c12 | -50.5%
18 | COc1ncc(-c2ccc3nccc(-c4ccnnc4)c3c2)cc1NS(=O)(=O)c1ccc(F)cc1F | -93.8%
19 | COC(=O)[C@H]1[C@H]2C[C@@H]3c4[nH]c5cc(OC)ccc5c4CCN3C[C@H]2C[C@@H](OC(=O)c2cc(OC)c(OC)c(OC)c2)[C@@H]1OC | -26.1%

Row | SMILES | cell viability activity
20 | Cc1cc(N2CCOCC2)cc2[nH]c(-c3c(NC[C@@H](O)c4cccc(Cl)c4)cc[nH]c3=O)nc12 | -55%
21 | CC(C)C[C@H](NC(=O)CNC(=O)c1cc(Cl)ccc1Cl)B(O)O | -94.3%
22 | O=C(c1c(F)ccc(NS(=O)(=O)N2CC[C@@H](F)C2)c1F)c1c[nH]c2ncc(-c3cnc(C4CC4)nc3)cc12 | -66.1%
23 | O=C(NO)c1cnc(N2CCN(S(=O)(=O)c3ccc4ccccc4c3)CC2)nc1 | -64.4%
24 | O=C(Nc1cc(C(F)(F)F)cc(C(F)(F)F)c1)c1cc(Cl)ccc1O | -94.4%
25 | CN1CCN(Cc2ccc(Nc3ncc(Cl)c(Nc4ccccc4S(=O)(=O)N(C)C)n3)cc2)CC1 | -94.8%
26 | Nc1ccccc1NC(=O)c1ccc(CNC(=O)OCc2cccnc2)cc1 | -71.7%
27 | CCCCc1oc2ccc(NS(C)(=O)=O)cc2c1C(=O)c1ccc(OCCCN(CCCC)CCCC)cc1 | -96.2%
28 | CC(=O)OC1CC2CCC1(C)C2(C)C (configuration not stated) | -28.1%
29 | Cc1cc(I)ccc1Nc1c(C(=O)NOCC2CC2)cc(F)c(F)c1F | -65.5%
30 | COc1cc(N2CCC(N3CCN(C)CC3)CC2)ccc1Nc1ncnc(Nc2ccccc2S(=O)(=O)C(C)C)n1 | -33.3%
31 | CNC(=O)Nc1ccc(-c2nc(N3CC4CCC(C3)O4)c3cnn(C4CCC5(CC4)OCCO5)c3n2)cc1 | -50.9%
32 | COC(=O)Nc1ccc(-c2nc(N3CCOCC3)c3cnn(C4CCN(Cc5cccnc5)CC4)c3n2)cc1 | -55.8%
33 | Nc1nc(Nc2ccc3c(c2)CCC(N2CCCC2)CC3)nn1-c1cc2c(nn1)-c1ccccc1CCC2 (configuration not stated) | -28.9%
34 | N#Cc1ccc(Cn2cncc2CN2CCN(c3cccc(Cl)c3)C(=O)C2)cc1 | -45.7%
35 | CCCCCCCC[N+](C)(C)Cc1ccccc1 | -22.5%
36 | Nc1ncnc2c1nc(Br)n2[C@@H]1O[C@@H]2COP(=O)(O)O[C@H]2[C@H]1O | -26.8%
37 | O=C1NCN(c2ccccc2)C12CCN(CCCC(c1ccc(F)cc1)c1ccc(F)cc1)CC2 | -27.2%
